# Shown are actives, neighbours in structure and some others; about 15% of the full set was active somewhere.
# ALOX12 inh: Primary qHTS assay for inhibitors of human arachidonate 12S-lipoxygenase (ALOX12): Round 2; Polyunsaturated fatty acid lipoxygenase ALOX12 (Homo sapiens), P18054; purified 12hLO, xylenol orange hydroperoxide absorbance; Potency, µM (top dose mostly 108 µM), inactives show at the highest dose activity change, negative = inhibition, most hits filed as inhibitors; 580,000 tested, 1.1% active; AID 1671190, 2021
# Target sequence (P18054 whole entry, looked up): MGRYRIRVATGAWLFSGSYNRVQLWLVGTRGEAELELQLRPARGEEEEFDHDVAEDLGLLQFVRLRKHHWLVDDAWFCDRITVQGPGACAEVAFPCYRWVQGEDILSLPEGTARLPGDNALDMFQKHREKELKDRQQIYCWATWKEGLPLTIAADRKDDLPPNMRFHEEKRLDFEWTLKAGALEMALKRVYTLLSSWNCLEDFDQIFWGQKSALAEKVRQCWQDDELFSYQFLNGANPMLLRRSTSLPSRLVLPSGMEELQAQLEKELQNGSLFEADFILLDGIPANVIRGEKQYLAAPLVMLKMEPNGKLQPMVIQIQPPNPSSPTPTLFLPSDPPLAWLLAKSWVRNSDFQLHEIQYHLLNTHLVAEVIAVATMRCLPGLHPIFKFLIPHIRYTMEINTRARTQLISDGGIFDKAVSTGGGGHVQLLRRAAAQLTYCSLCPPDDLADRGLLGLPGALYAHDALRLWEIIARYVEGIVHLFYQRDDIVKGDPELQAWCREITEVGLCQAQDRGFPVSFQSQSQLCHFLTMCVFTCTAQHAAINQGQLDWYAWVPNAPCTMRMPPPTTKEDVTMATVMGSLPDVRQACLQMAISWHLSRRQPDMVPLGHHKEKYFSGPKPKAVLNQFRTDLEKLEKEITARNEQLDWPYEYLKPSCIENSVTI
#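 Purified human 12hLO (150 nM final) in 25 mM Hepes, 0.01% Triton X-100, pH 7.0 was preincubated 15 min at room temperature with compound. Then 40 uM arachidonic acid was added, 30 min. Hydroperoxide was read by Fe-XO absorbance ratio 573/405 nm.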
# TDP1 cell noCPT: qHTS for Inhibitors of human tyrosyl-DNA phosphodiesterase 1 (TDP1): qHTS in cells in absence of CPT; 420,000 tested, 15% active; AID 686978, 2013; Potency, µM (highest dose often 46.2 µM), for inactives: at the top dose activity change, negative = growth inhibition, usual class: inhibitors; DT40 Tdp1-/- hTDP1 cells, no CPT, ATP luminescence, 48 h; also: nearly all actives have a fitted effect of over 55% in size
#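 Chicken DT40 Tdp1-/- cells stably complemented with human TDP1 were seeded at 400 cells/well with DMSO in place of 20 nM camptothecin. After compound pinning, cells grew at least 48 hr at 37 °C; viability read by CellTiter-Glo luminescence.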
# ELG1 DNA repair: qHTS screen for small molecules that inhibit ELG1-dependent DNA repair in human embryonic kidney (HEK293T) cells expressing luciferase-tagged ELG1; HEK293T ELG1-luciferase reporter, luminescence, 16 h; DNA damage induced by 5-fluorouridine; Potency, µM (highest dose often 46.1 µM), without a hit: top-dose activity change, negative = inhibition, usual class: inhibitors; 330,000 tested, 2.3% active; AID 504467, 2011; also: nearly all actives have a fitted effect of over 55% in size
#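 HEK293T cells expressing luciferase-tagged ELG1 (2,000/well) received 5-Fluorouridine plus compound or DMSO for 16 hr at 37 °C. Luciferase was read by ONE-Glo luminescence after 30 min at room temperature.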
# DT40 TDP1 CPT: qHTS for Inhibitors of human tyrosyl-DNA phosphodiesterase 1 (TDP1): qHTS in cells in presence of CPT; chicken DT40 Tdp1-/-;hTDP1 cells + 20 nM CPT, ATP luminescence, 48 h; Potency, µM (series often up to 46.2 µM), for the others: at the highest dose activity change, negative = growth inhibition, usual class: inhibitors; 420,000 tested, 12% active; also: nearly all actives have a fitted effect of over 55% in size
#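 Chicken DT40 Tdp1-/- cells stably complemented with human TDP1 were seeded at 400 cells/well in medium containing 20 nM camptothecin, exposed to pin-transferred compounds, and grown at 37 °C for at least 48 hr. Viability was read as ATP luminescence.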
# RORg inh: qHTS for inhibitors of ROR gamma transcriptional activity. Drosophila S2 Gal4-RORgamma UAS-luciferase reporter, 20 h. 310,000 tested, 5.4% active. AID 2551, 2010. Potency, µM (top dose mostly 53.6 µM), for inactives: at the top dose activity change, negative = inhibition, actives largely listed as inhibitors. Nuclear receptor ROR-gamma (Mus musculus), P51450; also: nearly all actives have a fitted effect of over 60% in size
#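 Stable Schneider cell line, Gal4 DNA-binding domain fused to ROR gamma, UAS-luciferase. Cmpd 1 hr RT → CuSO4 700 uM final → 20 hr RT → luciferase reagent 10 min → luminescence.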
# Gal4-VP16 FLuc: VP16 counterscreen qHTS for inhibitors of ROR gamma transcriptional activity. Drosophila S2 Gal4-VP16 UAS-luciferase, luminescence, 20 h. Potency, µM (highest dose often 53.6 µM), for the others: at the top dose activity, negative = inhibition, actives largely listed as inhibitors. 310,000 tested, 3.5% active. AID 2546, 2010;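 also: Gal4-VP16 expression switched on by copper sulfate through the metallothionein promoter; nearly all actives have a fitted effect of over 50% in size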
# Active calls of the source: *; ? = inconclusive; nt = not tested or not shown; [ ] = another dose, or the depositor's remark. Calls follow the shape of the dose curve; as a rule, active = well fitted curve in the direction sought with a large enough effect; inconclusive = small, poorly fitted or top-dose-only effect, or another doubt; inactive = no such curve, though single readings can be large; an effect the other way counts as inactive or inconclusive. % is scaled to controls: 0 for no effect and ±100 for the full control effect; potency is read from the fitted curve at half-maximal effect.
SMILES,ALOX12 inh,TDP1 cell noCPT,ELG1 DNA repair,DT40 TDP1 CPT,RORg inh,Gal4-VP16 FLuc
CC(=O)NS(=O)(=O)c1ccc(NC(=S)Nc2ccccc2)cc1,15%,-18%,-9%,-2%,-26%,2%
CC(CN(C)C)CN1c2ccccc2Sc2ccccc21 (stereo not drawn),-27%,18µM*,2%,?,-16%,5%
CCN(Cc1cccs1)C(=O)Cc1c[nH]c2ccccc12,7%,nt,nt,nt,nt,nt
CC1(C(=O)NCc2ccc(F)cc2)Oc2ccccc2NC1=O (stereo not drawn),-14%,-8%,?,5%,-57%,0.32µM*
COc1ccccc1CN(C)CC(=O)NC(=O)NC1CCCCC1,2%,-1%,-2%,?,nt,nt
O=C(c1ccccc1F)N1CCCC2(CC(c3cccnc3)=NO2)C1 (stereo not drawn),2%[6.33 µM],nt,nt,nt,nt,nt
CC1(C)SC2c3ccccc3C(=O)N2[C@@H]1C(=O)NCc1ccc(F)cc1 (stereo partly drawn),24%,nt,nt,nt,nt,nt
Cc1n[nH]c(=S)n(/N=C/c2cccs2)c1=O,?,6.5µM*,16%,?,-42%,11%
CC(C)C1CCN(C(=O)C2CCC(=O)N(CCc3ccc(Cl)cc3)C2)CC1 (stereo not drawn),9%,?,-17%,?,43%,-4%
COc1ccc(-c2nc(Cn3c(SCc4cccc(F)c4)nc4cccnc43)c(C)o2)cc1,-2%,?,nt,?,nt,nt
N#Cc1ccc(C(=O)N2CCC3CC2c2cc(-c4ccccc4)ccc23)cc1 (stereo not drawn),-3%,?,nt,?,nt,nt
COc1cc2sc3ccc(-c4ccc(N(C)C)nc4)cc3c(=O)c2cc1OC,-12%,5.8µM*,nt,5.8µM*,nt,nt
O=[N+]([O-])c1cccc2ccc(/C=C/c3ccc(F)cc3)nc12,3%,?,?,?,?,4%
Cc1ccc(CC(=O)C(C#N)C(=O)Nc2c(C)cccc2C)cc1 (stereo not drawn),-45%,nt,nt,nt,nt,nt
O=C(Nc1ccc(-c2csc(Nc3cccc(C(F)(F)F)c3)n2)cc1)c1ccccc1,-10%,9.2µM*,12µM*,4.6µM*,25%,-6%
COc1ccc(CC(N)c2csc(Nc3nncc4ccccc34)n2)cc1 (stereo not drawn),?,18µM*,nt,?,nt,nt
COc1ccccc1-n1cc(-c2ccc([N+](=O)[O-])cc2)[nH]c1=S,0%,?,?,1%,1.6µM*,-22%
CCC(C)NC(=O)N1CCC2(CC1)Nc1ccccc1-n1cccc12 (stereo not drawn),-10%,nt,nt,nt,nt,nt
COCCN1C(=O)[C@H]2CN(Cc3ccc(C)c(C)c3)C[C@H]2C1=O,21%,nt,nt,nt,nt,nt
CN(C)CCCNC(=O)c1c(OCC2CC2)cc(=O)n2c1CCCCC2,25%,nt,nt,nt,nt,nt
COc1ccc(C(=O)N[C@H]2C[C@H]3C(=O)Nc4cc(Cl)ccc4C(=O)N3C2)cc1,-8%[176 µM],nt,nt,nt,nt,nt
N#Cc1cnn(-c2ccc([N+](=O)[O-])cc2[N+](=O)[O-])c1N,-12%,18µM*,nt,13µM*,nt,nt
CC(=Nc1ccccc1)C1=C(O)C(Cc2cccc(F)c2)NC1=O (stereo not drawn),?,0.1µM*,nt,0.0058µM*,nt,nt
